The record followed here is PMC5540273 (PLoS ONE, 2017).

Among the test systems are CAMK1B; CAMK1D; CAMK1G; CAMK1; CAMK2A; CAMK2B; CAMK2D; CAMK2G; CAMK4; CAMKK1; CAMKK2; CASK; CDC2L2; CDK2; CDK3; CDK4-cyclinD1; CDK4-cyclinD3.
Holding throughout (conditions): n = 1
In the next assay the test system is T1, CDC2L1.
T1 construct: gene CDK11B

Another assay has as its system T2, CDC2L5.
T2 construct: gene CDK13

In another assay the test system is T3, CDK11.
T3 construct: gene CDK19

Where [1] appears, read: concentration: 1 μM, replicates: in singlicate.

The structures appear in SMILES notation. Like-named read-outs stand apart in the source and are kept apart here.
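Also: KINOMEscan kinase panel screen.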

Take `Cn1ccc2ncnc(Oc3cccc(C(=O)Nc4ccccc4)c3)c21`: the “%Inh” value is 12% in the assay on CAMK1B (setting [1]); 0% with CAMK1D (setting [1]); 17% in the assay with CAMK1G (setting [1]); 29% in the assay with CAMK1 (setting [1]); 1% with CAMK2A (setting [1]); 0% in the assay with CAMK2B (setting [1]). Also, the “%Inh” value in the assay with CAMK2D (setting [1]) is 20%; with CAMK2G (setting [1]), 19%; in the assay on CAMK4 (setting [1]), 0%; in the assay on CAMKK1 (setting [1]), 20%; in the assay with CAMKK2 (setting [1]), 0%; with CASK (setting [1]), 5%. In addition, the “%Inh” value in the assay on CDC2L1 (setting [1]) is reported as 0%; with CDC2L2 (setting [1]) it was 0%; in the assay with CDC2L5 (setting [1]), 0%; with CDK11 (setting [1]), 0%; with CDK2 (setting [1]), 6%; in the assay with CDK3 (setting [1]), 1%. The “%Inh” value in the assay on CDK4-cyclinD1 (setting [1]) turned out to be 16%; in the assay on CDK4-cyclinD3 (setting [1]), 0%.
With `Cc1cc(-c2ccc3c(c2)CC[C@@H](N[C@@H](C)c2ccccc2)C3)cnc1N.Cl` [GW412617], the “%Inh” value in the assay on CAMK1B (setting [1]) turned out to be 4%; with CAMK1D (setting [1]), 13%; in the assay on CAMK1G (setting [1]), 100%; in the assay with CAMK1 (setting [1]), 23%; in the assay with CAMK2A (setting [1]), 0%; in the assay on CAMK2B (setting [1]) it was 0%. Moreover, the “%Inh” value in the assay on CAMK2D (setting [1]) was found to be 97.6%; with CAMK2G (setting [1]), 21%; in the assay on CAMK4 (setting [1]) it was 18%; in the assay with CAMKK1 (setting [1]), 12%; in the assay with CAMKK2 (setting [1]), 23%; in the assay on CASK (setting [1]), 0%. Also, the “%Inh” value in the assay with CDC2L1 (setting [1]) was determined as 0%; in the assay on CDC2L2 (setting [1]), 2%; in the assay on CDC2L5 (setting [1]), 0%; in the assay on CDK11 (setting [1]), 40%; with CDK2 (setting [1]), 12%; in the assay with CDK3 (setting [1]), 6%. Also, the “%Inh” value with CDK4-cyclinD1 (setting [1]) and in the assay with CDK4-cyclinD3 (setting [1]) was 0% each time.
As for `Cc1ccc(-c2cc(-c3c[nH]nc3-c3ccccn3)ccn2)cc1` [GW684088], the “%Inh” value in the assay with CAMK1B (setting [1]) turned out to be 55%; with CAMK1D (setting [1]), 13%; in the assay on CAMK1G (setting [1]), 14%; in the assay with CAMK1 (setting [1]) it was 9%; in the assay on CAMK2A (setting [1]), 2%; with CAMK2B (setting [1]) it was 0%. For the same compound, the “%Inh” value with CAMK2D (setting [1]) is reported as 16%; with CAMK2G (setting [1]) it was 25%; in the assay with CAMK4 (setting [1]), 0%; in the assay on CAMKK1 (setting [1]) it was 30%; in the assay with CAMKK2 (setting [1]) it was 26%; in the assay with CASK (setting [1]), 0%. Also, the “%Inh” value with CDC2L1 (setting [1]) stood at 0%; with CDC2L2 (setting [1]), 17%; with CDC2L5 (setting [1]) it was 0%; in the assay on CDK11 (setting [1]), 16%; in the assay on CDK2 (setting [1]), 0%; with CDK3 (setting [1]), 0%. The “%Inh” value stood at 28% in the assay with CDK4-cyclinD1 (setting [1]) and 0% in the assay on CDK4-cyclinD3 (setting [1]).
For `O=C1NC(=O)C(N2CCc3ccccc32)=C1c1ccccc1Cl` [SB-373598], the “%Inh” value in the assay with CAMK1B (setting [1]) came to 41%; in the assay with CAMK1D (setting [1]), 65%; in the assay on CAMK1G (setting [1]), 0%; in the assay on CAMK1 (setting [1]), 67%; with CAMK2A (setting [1]) it was 20%; in the assay with CAMK2B (setting [1]), 0%. Also, the “%Inh” value in the assay on CAMK2D (setting [1]) came out at 18%; with CAMK2G (setting [1]), 22%; with CAMK4 (setting [1]) it was 10%; in the assay with CAMKK1 (setting [1]), 4%; in the assay with CAMKK2 (setting [1]) it was 4%; in the assay with CASK (setting [1]), 0%. Moreover, the “%Inh” value in the assay on CDC2L1 (setting [1]) was 0%; in the assay on CDC2L2 (setting [1]), 3%; in the assay with CDC2L5 (setting [1]), 0%; with CDK11 (setting [1]), 12%; in the assay on CDK2 (setting [1]), 16%; in the assay with CDK3 (setting [1]) it was 0%. For the same compound, the “%Inh” value was found to be 14% in the assay with CDK4-cyclinD1 (setting [1]) and 15% in the assay on CDK4-cyclinD3 (setting [1]).
As to `CS(=O)(=O)c1ccc(-c2nc3n(c2-c2ccncc2)CCC3)cc1` [SKF-105942], the “%Inh” value in the assay with CAMK1B (setting [1]) stood at 7%; in the assay on CAMK1D (setting [1]), 0%; in the assay with CAMK1G (setting [1]) it was 14%; in the assay with CAMK1 (setting [1]) it was 8%; with CAMK2A (setting [1]) it was 0%; in the assay on CAMK2B (setting [1]), 0%. For the same compound, the “%Inh” value came out at 6% in the assay with CAMK2D (setting [1]); 6% with CAMK2G (setting [1]); 0% in the assay with CAMK4 (setting [1]); 0% in the assay with CAMKK1 (setting [1]); 0% in the assay with CAMKK2 (setting [1]); 26% with CASK (setting [1]). In addition, the “%Inh” value in the assay on CDC2L1 (setting [1]) turned out to be 100%; in the assay with CDC2L2 (setting [1]), 0%; in the assay on CDC2L5 (setting [1]), 0%; in the assay with CDK11 (setting [1]), 0%; in the assay on CDK2 (setting [1]) it was 0%; in the assay with CDK3 (setting [1]), 28%. Moreover, the “%Inh” value in the assay on CDK4-cyclinD1 (setting [1]) is listed as 0%; in the assay with CDK4-cyclinD3 (setting [1]), 6%.
Turning to `Fc1cc(Cl)ccc1Nc1ccnc2cc(I)ccc12` [GW551191], the “%Inh” value came out at 5% in the assay on CAMK1B (setting [1]); 0% with CAMK1D (setting [1]); 0% with CAMK1G (setting [1]); 0% in the assay on CAMK1 (setting [1]); 0% with CAMK2A (setting [1]); 0% with CAMK2B (setting [1]). Further, the “%Inh” value with CAMK2D (setting [1]) was found to be 1%; in the assay with CAMK2G (setting [1]), 14%; with CAMK4 (setting [1]) it was 0%; in the assay with CAMKK1 (setting [1]), 0%; with CAMKK2 (setting [1]) it was 0%; in the assay with CASK (setting [1]), 24%. Besides, the “%Inh” value in the assay on CDC2L1 (setting [1]) is 0%; in the assay on CDC2L2 (setting [1]) it was 0%; in the assay with CDC2L5 (setting [1]), 0%; in the assay on CDK11 (setting [1]), 16%; with CDK2 (setting [1]), 0%; in the assay on CDK3 (setting [1]), 0%. The “%Inh” value with CDK4-cyclinD1 (setting [1]) and in the assay on CDK4-cyclinD3 (setting [1]) was 0% in each case.
As for `Cn1ccc2ncnc(Oc3ccc(Nc4nc5ccccc5[nH]4)cc3)c21`, the “%Inh” value in the assay with CAMK1B (setting [1]) was 0%; in the assay with CAMK1D (setting [1]), 0%; in the assay on CAMK1G (setting [1]), 0%; in the assay on CAMK1 (setting [1]), 0%; in the assay with CAMK2A (setting [1]), 7%; in the assay on CAMK2B (setting [1]), 5%. For the same compound, the “%Inh” value in the assay with CAMK2D (setting [1]) amounted to 2%; with CAMK2G (setting [1]) it was 0%; in the assay with CAMK4 (setting [1]) it was 0%; in the assay with CAMKK1 (setting [1]), 14%; in the assay on CAMKK2 (setting [1]) it was 22%; in the assay with CASK (setting [1]), 0%. For the same compound, the “%Inh” value turned out to be 0% with CDC2L1 (setting [1]); 1% in the assay with CDC2L2 (setting [1]); 0% in the assay with CDC2L5 (setting [1]); 6% with CDK11 (setting [1]); 6% in the assay with CDK2 (setting [1]); 0% in the assay on CDK3 (setting [1]). Also, the “%Inh” value with CDK4-cyclinD1 (setting [1]) and with CDK4-cyclinD3 (setting [1]) was 0% in each case.
On to `Cc1ccc(NC(=O)Nc2cccc(C(F)(F)F)c2)cc1` [GSK955403], for which the “%Inh” value in the assay with CAMK1B (1 µM) was 0%; in the assay on CAMK1D (1 µM) it was 25%; with CAMK1G (1 µM), 10%; in the assay on CAMK1 (1 µM) it was 7%; in the assay on CAMK2A (1 µM), 32%; in the assay on CAMK2B (1 µM) it was 25%. Besides, the “%Inh” value is 8% in the assay with CAMK2D (1 µM); 4% with CAMK2G (1 µM); 5% in the assay on CAMK4 (1 µM); 9% with CAMKK1 (1 µM); 19% in the assay on CAMKK2 (1 µM); 15% in the assay on CASK (1 µM). Also, the “%Inh” value with CDC2L1 (1 µM) is given as 3%; in the assay on CDC2L2 (1 µM), 0%; in the assay on CDC2L5 (1 µM), 0%; with CDK11 (1 µM), 20%; in the assay on CDK2 (1 µM) it was 0%; in the assay with CDK3 (1 µM) it was 0%. Further, the “%Inh” value with CDK4-cyclinD1 (1 µM) and in the assay on CDK4-cyclinD3 (1 µM) was 0% throughout.
`Cc1cccc(-c2nc(Nc3ccncc3)c3ccccc3n2)n1` [GW855857]: the “%Inh” value with CAMK1B (setting [1]) amounted to 0%; in the assay on CAMK1D (setting [1]) it was 3%; in the assay with CAMK1G (setting [1]), 0%; with CAMK1 (setting [1]), 0%; with CAMK2A (setting [1]) it was 6%; in the assay with CAMK2B (setting [1]), 0%. Besides, the “%Inh” value in the assay with CAMK2D (setting [1]) was determined as 7%; with CAMK2G (setting [1]), 0%; with CAMK4 (setting [1]) it was 47%; with CAMKK1 (setting [1]) it was 24%; with CAMKK2 (setting [1]), 7%; in the assay on CASK (setting [1]) it was 0%. Moreover, the “%Inh” value in the assay on CDC2L1 (setting [1]) was 0%; in the assay with CDC2L2 (setting [1]) it was 0%; with CDC2L5 (setting [1]) it was 0%; in the assay with CDK11 (setting [1]) it was 0%; in the assay on CDK2 (setting [1]), 0%; in the assay with CDK3 (setting [1]), 20%. Also, the “%Inh” value amounted to 13% with CDK4-cyclinD1 (setting [1]) and 0% with CDK4-cyclinD3 (setting [1]).
Turning to `Cc1cccc(-c2nc(-c3ccc(S(C)(=O)=O)cc3)sc2-c2ccnc(NCCc3ccccc3)c2)c1`, the “%Inh” value is 0% with CAMK1B (setting [1]); 0% in the assay with CAMK1D (setting [1]); 16% in the assay on CAMK1G (setting [1]); 31% in the assay with CAMK1 (setting [1]); 0% with CAMK2A (setting [1]); 0% in the assay with CAMK2B (setting [1]). The “%Inh” value is given as 7% in the assay on CAMK2D (setting [1]); 9% in the assay on CAMK2G (setting [1]); 0% in the assay with CAMK4 (setting [1]); 13% in the assay with CAMKK1 (setting [1]); 0% in the assay with CAMKK2 (setting [1]); 18% with CASK (setting [1]). The “%Inh” value with CDC2L1 (setting [1]) is recorded as 6%; in the assay on CDC2L2 (setting [1]), 0%; in the assay on CDC2L5 (setting [1]), 44%; in the assay on CDK11 (setting [1]), 0%; in the assay on CDK2 (setting [1]) it was 0%; in the assay on CDK3 (setting [1]), 0%. Besides, the “%Inh” value in the assay on CDK4-cyclinD1 (setting [1]) and in the assay with CDK4-cyclinD3 (setting [1]) was 0% in each case.
